Source: PubChem BioAssay AID1246 (Columbia University Molecular Screening Center, 2008)
About 840 (0.7%) of roughly 120,000 compounds were called active.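 How the source made its calls: active means inhibition above the batch mean plus 3 SD, and confirmed as a hit on visual image review (cut at about 43% in these data); inconclusive means passes the inhibition cutoff but fails visual image review; inactive means the rest.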 The sample as a whole holds a higher share of actives than the screen did.

Experiment: E-selectin induction blockers in HUVEC – imaging, immunofluorescence, high content, primary screen (AID 1246);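 further: 0% = TNF-stimulated DMSO wells and 100% = unstimulated control wells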
Conditions: HUVEC TNFa-induced E-selectin immunofluorescence, at 2 µM, active compounds read high

inhibition, inactive:
COc1ccc(C2/C(=C(/O)c3ccccc3)C(=O)C(=O)N2c2ncccn2)cc1OC (stereo unspecified) -2.78%, Cc1cc(OC(=O)c2ccccc2)c([N+](=O)[O-])c(=O)[nH]1 -11.2%, COc1ccc2c(c1OC)C(=O)OC2Nc1nc(-c2ccccc2)cs1 (stereo unspecified) 36.5%, Cc1ccc(C)c(Cn2cnc3c(oc4ccccc43)c2=O)c1 -10.7%, Cc1cc(C)c2c(c1)c(C)cc1nnc(SCC(=O)NCc3ccco3)n12 9.01%, Cn1c(SCC(=O)N2CCCc3ccccc32)nc2ccccc2c1=O -1.81%, C=CCN(CC=C)CCOc1ccccc1[N+](=O)[O-] -5.8%, COc1cccc(CNC(=O)c2n[nH]c3ccccc23)c1 21.4%, CN1CCC(OC(=O)COc2ccc(Cl)cc2Cl)CC1 12.5%, CCCCC(CC)CNC(=O)C(=O)C1C(=O)Nc2ccccc21 (stereo unspecified) -10.1%, CN(CC(=O)Nc1ccccc1F)CC(=O)Nc1ccccc1Br -9.64%, CCOC(=O)N1CCC(=NNC(N)=O)CC1 -34.9%, CC1(c2ccccc2Cl)NC(=O)N(CC(=O)NC(=O)NCc2ccco2)C1=O (stereo unspecified) 23.7%, CC(=O)NCCC(=O)Nc1cc(S(=O)(=O)N2CCOCC2)ccc1N1CCOCC1 -13.3%, CN(C)C(=O)c1nc2ccc(Cl)cn2c1CN1CCN(c2ncccn2)CC1 -15.7%, O=C(O)CCC(=O)NCc1ccc2[nH]c3c(c2c1)CCCC3 -12%, Cn1cccc1C(C#N)c1ccccc1C#N (stereo unspecified) 20.5%, O=C(CCSc1ccccc1)N1CCN(c2ccccc2F)CC1 -7.82%, O=C(CCC(=O)Nc1ccccc1)N/N=C/c1ccccc1F -1.59%, CCNC(=S)NNC(=O)C1CCN(Cc2ccccc2)CC1 -1.82%, COc1ccc(NC(=S)Nc2ccccc2Cl)cn1 -66.9%, Fc1ccccc1Cn1cnc(NC(=S)NCCc2ccccc2)n1 -14.1%, COc1cccc(C(=O)N2CCCC(CCC(=O)NCc3ccc(F)c(F)c3)C2)c1 (stereo unspecified) -27.8%, COc1ccc(-c2[nH]ncc2CN(C)Cc2cccnc2)c(F)c1 -5.34%, O=C(Nc1ccnc(-c2ccncc2)n1)c1cccs1 -27.2%, Cc1cc(C)cc(OCC(=O)Nc2ccc(S(=O)(=O)Nc3ccccn3)cc2)c1 -36.2%, CCCCSc1nnc(-c2ccc(NC(=O)CC)cc2)n1C 1.71%, Cc1cccc(NC(=O)CN2C(=O)CNC2=O)c1 -1.87%, O=C(CC12CC3CC(CC(C3)C1)C2)NCc1ccco1 23.1%, Oc1ccc(-c2nncn2-c2ccccc2)cc1 -13.7%, CC(C)C(c1nnnn1CCc1ccccc1)N1CCN(C(=O)c2ccco2)CC1 (stereo unspecified) 20.3%, COc1cc(/C=N/Nc2ccc(C)cc2)cc(Br)c1O -4.64%, CCCNC(=S)N1CCCC(c2nc3ccccc3[nH]2)C1 (stereo unspecified) -49%, CC1COc2ccccc2N1S(=O)(=O)c1ccccc1 (stereo unspecified) 10%, CNC(=O)COC(=O)c1cc(-c2ccc(OC)cc2)nc2ccccc12 -50.4%, Cc1cc(C)nc(SCC(=O)N(C)C)n1 0.21%, O=C(CSc1nc2ccccc2c(=O)n1CCCO)N1CCc2ccccc21 -7.95%, COC(=O)c1c(C(=O)OC)c(-c2cccc(C)c2)n2c1CS(=O)C2 (stereo unspecified) 58.3%, CC(=O)NCCn1c(SCC(=O)Nc2ccc(C)cc2)nc2ccccc2c1=O -10.7%, Cc1ccc(-n2c(C)cc(C(=O)CN3C(=O)C(=O)N(C4CCCC4)C3=O)c2C)cc1 -16.5%, CCN(C(=O)CN1CCN(Cc2ccccc2)CC1)c1c(N)n(Cc2ccccc2)c(=O)[nH]c1=O -54.5%, Cc1ccc(CN2CCN(Cc3ccc4ncccc4c3)CC2CCO)cc1 (stereo unspecified) -11.2%, O=S(=O)(NCCNS(=O)(=O)c1ccccc1)c1ccccc1 -9.47%, COc1ccc(F)c(-c2nc(CN3CCC(c4ccccc4)CC3)c(C)o2)c1 -28.7%, O=C(O)/C=C/c1ccc(OCCCF)cc1 -53.3%, CCC(C)NC(=O)/C=C/c1ccc(S(=O)(=O)NCc2ccco2)cc1 (stereo unspecified) 1.55%, CSc1ncccc1C(=O)N1CCCC(CCC(=O)NCc2ccccc2F)C1 (stereo unspecified) -22.4%, CCCCN(CC(=O)NC(C)(C)C)C(=O)C(=O)Nc1ccc2c(c1)OCCO2 -8.58%, COc1ccc(NC(=O)/C(Cl)=C(/Cl)S(=O)Cc2ccc(C)cc2)cn1 (stereo unspecified) 27.8%, O=C(CN(CC1CCCO1)C(=O)CNS(=O)(=O)c1ccc(F)cc1)NCc1ccco1 (stereo unspecified) -15.3%, O=C(NCC1CCCO1)C1CCN(C2CCN(C(=O)C3CCCCC3)CC2)CC1 (stereo unspecified) 13%, CCNC(=S)NNC(=O)c1ccc2ncccc2c1 9.15%, Cc1cc(C)n(-c2nnc(N3CCN(c4ccccc4)CC3)nn2)n1 1.97%, CC(CC(=O)C1C(C)C=CCC1(C)C)NNC(N)=O (stereo unspecified) 13.4%, CC1CCCC(C)N1/N=C/c1ccccc1OC(F)F (stereo unspecified) 0.15%, CCc1cc2c(NC3CCCC3)ncnc2s1 -4.12%, COc1ccc(CN2CCNC(=O)C2CC(=O)N(C)Cc2ccccn2)cc1OC (stereo unspecified) -8.81%, C/C=N/NC(=O)CCCC(=O)N/N=C/C -10.5%, O=C(Nc1cccc(F)c1)N1C2CCC1CC(O)(c1cccnc1)C2 (stereo unspecified) -22.6%, CCN(CC)CCNC(=O)c1ccc(NC(=O)c2c(F)cccc2Cl)cc1 -1.94%, OCCNCCCCOc1ccccc1F -13.2%

inhibition, active:
CC1=NN(C(C)C)C(=O)C1 53.9%, COc1ccc(NC(=O)c2c(C)oc3c2CCCC3)cc1 60.9%, CCN(CC)CCNS(=O)(=O)c1ccc(/C=C/C(=O)O)cc1 85.3%, CN(C)S(=O)(=O)c1cc(NC(=O)CN2C(=O)NC3(CCCc4ccccc43)C2=O)ccc1Cl (stereo unspecified) 67.1%, OCCNCCOc1ccc(Cl)c(Cl)c1 75.2%, COc1ccc2c(c1OC)C(=O)OC2c1c(O)nc(SC)n(-c2ccccc2)c1=O (stereo unspecified) 95%, CC(=O)c1ccc(NC(=O)Nc2ccc([N+](=O)[O-])cc2C)cc1 70.8%, Cc1cc(C)nc(/N=C2\NC(=O)CC(C(=O)O)N2c2ccc(Cl)cc2Cl)n1 (stereo unspecified) 48.5%, Cc1ccc(NC(=O)COc2ccc(-n3ccnc3)cc2)cc1Cl 73%, COc1ccc(CS(=O)/C(Cl)=C(/Cl)C(=O)Nc2ccc(OC)nc2)cc1 (stereo unspecified) 99.4%
